Compounds without any hit were thinned out: in the full panel of roughly 83,000, 20% have a hit.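 Single-dose data. Exposure time 48 hours. Values below 10 considered active.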 Unmarked numbers belong to inactive results. Calls of active or inactive are those of the source.
Legend:
Experiment in all cases: NCI-60 one-dose screen, 48 h (100 = growth as untreated, 0 = no growth, -100 = all killed)
Details in all cases: 10 µM
NCI-H23 lung = test system: NCI-H23 lung
NCI-H226 lung = test system: NCI-H226 lung
NCI-H322M lung = test system: NCI-H322M lung
HOP-62 NSCLC = test system: HOP-62 NSCLC
NCI-H460 lung = test system: NCI-H460 lung
HOP-92 NSCLC = test system: HOP-92 NSCLC
NCI-H522 lung = test system: NCI-H522 lung
A549/ATCC NSCLC = test system: A549/ATCC NSCLC
786-0 renal = test system: 786-0 renal
COLO 205 colon = test system: COLO 205 colon
DU-145 prostate = test system: DU-145 prostate
K-562 leukemia = test system: K-562 leukemia
MALME-3M melanoma = test system: MALME-3M melanoma
MDA-MB-231 breast = test system: MDA-MB-231 breast
SF-268 CNS = test system: SF-268 CNS
SF-295 CNS = test system: SF-295 CNS
SF-539 CNS = test system: SF-539 CNS
UACC-257 melanoma = test system: UACC-257 melanoma
M14 melanoma = test system: M14 melanoma

Row | Structure (SMILES) | growth (NCI-H23 lung) | growth (NCI-H226 lung) | growth (NCI-H322M lung) | growth (HOP-62 NSCLC) | growth (NCI-H460 lung) | growth (HOP-92 NSCLC) | growth (NCI-H522 lung) | growth (A549/ATCC NSCLC) | growth (786-0 renal) | growth (COLO 205 colon) | growth (DU-145 prostate) | growth (K-562 leukemia) | growth (MALME-3M melanoma) | growth (MDA-MB-231 breast) | growth (SF-268 CNS) | growth (SF-295 CNS) | growth (SF-539 CNS) | growth (UACC-257 melanoma) | growth (M14 melanoma)
1 | Cc1ccc(-c2cc(C(=O)N=Nc3c(O)[nH]c4ccccc34)c3ccccc3n2)cc1 | 31.8% | 47% | 69.8% | 66.2% | -35.8% (active) | 21.6% | 56.6% | 2.51% (active) | 35.8% | -5.04% (active) | 3.29% (active) | 13.8% | 36.5% | 2.78% (active) | 36.4% | 94.3% | -66.2% (active) | 81% | 70.5%
2 | CCOC(=O)N/C(=C1/OCCN1C)[P+](c1ccccc1)(c1ccccc1)c1ccccc1 | 85.8% | 93.1% | 89.9% | 97.6% | 86.7% | 59.1% | 54.2% | 89% | 101% | 41.3% | 93% | 41.2% | 71% | 59.9% | 103% | 88.1% | 78.1% | 27.8% | 90.9%
3 | CCOP(=O)(OCC)O[C@H]1CC[C@]2(C)[C@H]3CC[C@@H]4[C@@H]([C@](C)(O)CCC=C(C)C)CC[C@@]4(C)[C@]3(C)CC[C@H]2C1(C)C | 15.4% | 20.9% | 74.1% | 57.3% | 11.2% | 2.88% (active) | 1.32% (active) | 22.1% | 23.3% | -33% (active) | 41.4% | 13% | 40.3% | 13.9% | 45.9% | 32.1% | 42.7% | 9.27% (active) | 29%
4 | CN1CCN(Cc2ccc(NC(=O)c3cncc(C#Cc4cnc5ccc(N[C@@H]6CCOC6)nn45)c3)cc2C(F)(F)F)CC1 | -81.3% (active) | -94.9% (active) | -99.2% (active) | -75.5% (active) | -30% (active) | -82% (active) | -71.6% (active) | -56% (active) | -77.4% (active) | -65.5% (active) | -100% (active) | -0.568% (active) | -99.1% (active) | -94.7% (active) | -80.7% (active) | -98.6% (active) | -100% (active) | -85.9% (active) | -83.3% (active)
5 | O=C(CNc1nc(-c2ccccc2)cs1)Nc1ccc(Cl)cc1[N+](=O)[O-] | -57.3% (active) | -54.2% (active) | 35.7% | -27.7% (active) | 5.09% (active) | -14.2% (active) | -82.8% (active) | 12.6% | 4.95% (active) | -64.7% (active) | 10.1% | 4.23% (active) | -70.5% (active) | -66.7% (active) | -58.4% (active) | -49.7% (active) | -86.8% (active) | -17.2% (active) | -13.1% (active)
6 | O=C(CSc1nnc(-c2ccc3nc(-c4ccc(Cl)cc4)[nH]c3c2)o1)Nc1ccc(Br)cc1 | -82.9% (active) | -62.9% (active) | -40.8% (active) | -66.9% (active) | -82.7% (active) | -11.3% (active) | -67.9% (active) | -54.9% (active) | -74.9% (active) | 0.691% (active) | 11.7% | 5.15% (active) | -81% (active) | -97.3% (active) | 0.811% (active) | -89.4% (active) | -95.2% (active) | -12.9% (active) | -84.4% (active)
7 | N#C/C(=C\c1ccc(N(c2ccccc2)c2ccccc2)cc1)C(N)=O | 55.9% | -82.6% (active) | 92.9% | 48.9% | 5.51% (active) | 75.5% | 74.5% | 36.3% | 53.9% | 19.7% | 84.8% | 35.4% | 110% | 89.3% | 102% | 23.5% | 97% | -55.9% (active) | 90.7%
8 | Cc1cc(=O)oc2cc(OCCCCOc3ccc(/C=C/C(=O)Nc4ccc(F)c(Cl)c4)cc3)ccc12 | 87% | 95.9% | 93.4% | 108% | 86.7% | 115% | 94.6% | 79.7% | 94.9% | 115% | 89.1% | 88% | 71% | 97.1% | 111% | 101% | 89.3% | 97.8% | 95.9%

From PubChem BioAssay (NCI)
